In PubChem BioAssay (EPA / NIEHS):
Records with an inconclusive call do not appear. Activity calls are given as the source filed them. How the source made its calls: active means hit-call score of the fitted dose curve at least 0.9, where 1 is the maximum; inconclusive means response in the unintended direction; inactive means score below 0.9.

Target: Androgen receptor (Homo sapiens) (UniProt P10275)
Assay: ATG_AR_TRANS: Attagene TRANS-FACTORIAL HepG2 Assay for human Androgen Receptor (AR) (AID 2282973)
Conditions: HepG2 Attagene TRANS-FACTORIAL AR reporter transcription
Procedure: ATG_TRANS is a cell-based, multiplexed-readout assay that uses HepG2, a human liver cell line, with measurements taken at 24 hours after chemical dosing in a 24-well plate.ATG_AR_TRANS is one of 30 assay component(s) measured or calculated from the ATG_TRANS assay. It is designed to make measurements of mRNA induction, a form of inducible reporter, as detected with fluorescence intensity signals by Reverse transcription polymerase chain reaction (RT-PCR) and Capillary electrophoresis technology.Data from the assay component ATG_AR_TRANS was analyzed into 1 assay endpoint. This assay endpoint, ATG_AR_TRANS, was analyzed in the positive analysis fitting direction relative to DMSO as the negative control and baseline of activity. Using a type of inducible reporter, measures of mRNA for gain-of-signal activity can be used to understand the reporter gene at the transcription factor-level as they relate to the gene AR. Furthermore, this assay endpoint can be referred to as a primary readout, because this assay has produced multiple assay endpoints where this one serves a reporter gene function. To generalize the intended target to other relatable targets, this assay endpoint is annotated to the nuclear receptor intended target family, where the subfamily is steroidal.
Human liver HepG2 cells are transiently transfected with multiple reporter transcription units (MRTUs) in 6-well plates using FuGene 6 reagent (Roche; 3 ml FuGene/1 mg DNA). The MRTU constructs are regulated by a cis-regulating element (promoter). […] A major difference between the CIS and TRANS system is that in CIS activities of endogenous TFs are measured, whereas the TRANS assay evaluates changes in activities of exogenous, chimeric NR-Gal4 proteins. […] At the end of 24 hour incubation, total RNA was isolated using TriZol reagent (Invitrogen). The isolated RNA is then reverse-transcribed using oligo(dT) primer and Mo-MLV reverse transcriptase (Invitrogen) with DNAse I (Ambion) treatment for 30 min. The one-tenth of the produced cDNA was amplified by PCR using Taq DNA polymerase (Invitrogen) and two reporter sequence-specific primers. The PCR products were fluorescently labeled by primer extension with 6-arboxyfluorescein (6-FAM) 5'-labeled reporter sequence-specific primer (2 min at 95 C, 20 s at 68 C and 10 min at 72 C) and these products were digested with 5U of HpaI (New England Biolabs) for 2h at 37 C. The fragments were purified using Qiaquick PCR columns (Qiagen), analyzed on an ABI 3130xL genetic analyzer (Applied Biosystems) with peak positions identified by using a set of X-rhodamine (ROX)-labeled MapMarker1000 molecular weight standards (BioVentures). The raw capillary electrophoresis data was processed using Attagraph software (Attagene).

Androgen receptor (Homo sapiens), sequence (P10275 whole entry, looked up): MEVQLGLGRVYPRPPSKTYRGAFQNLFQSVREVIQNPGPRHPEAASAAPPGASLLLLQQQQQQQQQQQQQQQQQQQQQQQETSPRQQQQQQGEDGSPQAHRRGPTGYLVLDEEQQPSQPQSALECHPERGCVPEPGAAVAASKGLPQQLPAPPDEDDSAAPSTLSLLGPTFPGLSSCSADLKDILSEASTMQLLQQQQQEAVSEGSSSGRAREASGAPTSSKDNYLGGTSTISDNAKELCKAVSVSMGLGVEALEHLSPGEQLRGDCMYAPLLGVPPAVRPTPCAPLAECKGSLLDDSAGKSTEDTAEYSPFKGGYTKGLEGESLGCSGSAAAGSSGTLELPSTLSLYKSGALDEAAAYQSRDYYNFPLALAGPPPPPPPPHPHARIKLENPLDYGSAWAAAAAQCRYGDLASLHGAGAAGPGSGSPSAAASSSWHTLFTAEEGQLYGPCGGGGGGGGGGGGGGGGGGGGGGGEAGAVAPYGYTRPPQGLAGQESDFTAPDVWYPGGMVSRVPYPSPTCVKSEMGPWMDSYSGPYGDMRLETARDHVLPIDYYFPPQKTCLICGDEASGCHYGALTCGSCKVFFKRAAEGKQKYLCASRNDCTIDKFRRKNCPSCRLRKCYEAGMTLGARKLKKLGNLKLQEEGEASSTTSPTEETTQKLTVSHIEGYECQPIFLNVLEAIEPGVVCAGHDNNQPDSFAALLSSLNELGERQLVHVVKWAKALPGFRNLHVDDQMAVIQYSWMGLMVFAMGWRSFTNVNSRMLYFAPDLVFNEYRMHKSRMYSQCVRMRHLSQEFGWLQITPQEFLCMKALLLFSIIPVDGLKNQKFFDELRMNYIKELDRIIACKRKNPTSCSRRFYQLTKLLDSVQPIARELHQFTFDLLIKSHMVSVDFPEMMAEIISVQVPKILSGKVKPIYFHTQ

Row | SMILES | outcome | AC50
1 | CCOC=C(C(=O)OCC)C(=O)OCC | inactive | 
2 | CC1=CCC2C(C1)C2(C)C (stereo not given) | inactive | 
3 | CN(C)c1ccc(C(c2ccccc2)c2ccc(N(C)C)cc2)cc1 | inactive | 
4 | CC(=O)CC(=O)Nc1ccc(C)cc1C | inactive | 
5 | COC(C)(C)CCC[C@H](C)C/C=C/C(C)=C/C(=O)OC(C)C | inactive | 
6 | COc1ccccc1C=O | inactive | 
7 | CN[C@H]1CC[C@@H](c2ccc(Cl)c(Cl)c2)c2ccc(S(N)(=O)=O)cc21 | inactive | 
8 | Cc1cc(CCN2CCN(c3nsc4ccccc34)CC2)cc2c1NC(=O)CC2(C)C | inactive | 
9 | CCCCCCCC(=O)OCCCCCC | inactive | 
10 | NC(O)(C(F)(F)F)C(F)(F)F | inactive | 
11 | FC(F)(F)C(F)(F)C(F)(F)CI | inactive | 
12 | CC(=O)C1(C)CC2=C(CCCC2(C)C)CC1C (stereo not given) |  | 158 µM (active)
13 | C=C1CC[C@H]2O[C@]2(C)CC[C@@H]2[C@@H]1CC2(C)C | inactive | 
14 | CCc1c(C)cc(N)c(CC)c1N | inactive | 
15 | CCCCCc1ccc(O)cc1 | inactive | 
16 | c1ccc2c(c1)CCC2 | inactive | 
17 | CC1=Nc2ccc3ccccc3c2C1(C)C | inactive | 
18 | C=CC(=O)OCC(F)(F)C(F)(F)C(F)(F)C(F)(F)C(F)(F)C(F)(F)C(F)(F)C(F)F | inactive | 
19 | COCC(C)OCC(C)OCC(C)O (stereo not given) | inactive | 
20 | C=CC(F)(F)C(F)(F)C(F)(F)C(F)(F)C(F)(F)C(F)(F)C(F)(F)C(F)(F)C=C | inactive | 

Row | SMILES | outcome | AC50
21 | Oc1cc2ccccc2cc1O | inactive | 
22 | C=CC(=O)OCCN(CC)CC | inactive | 
23 | FC(F)(F)COC(OCC(F)(F)F)OCC(F)(F)F | inactive | 
24 | CC1(C)COCN1 | inactive | 
25 | CC(=O)O[C@@H]1CC2CCC1(C)C2(C)C (stereo not given in full) | inactive | 
26 | O=C(CC(=O)C(F)(F)C(F)(F)C(F)(F)F)c1cccs1 | inactive | 
27 | CN(C[C@@H](CC[N+]12CCC(C3CCCCC3)(CC1)CC2)c1ccc(Cl)c(Cl)c1)C(=O)c1cc(C(F)(F)F)cc(C(F)(F)F)c1 | inactive | 
28 | O[Si](c1ccccc1)(c1ccccc1)c1ccccc1 | inactive | 
29 | OC(O)(C(F)C(O)(O)C(F)(F)F)C(F)(F)F | inactive | 
30 | COc1cc(CCC(C)=O)ccc1O | inactive | 
31 | O=C(Cl)C(F)(F)C(F)(F)C(F)(F)C(F)(F)C(F)(F)C(F)(F)F | inactive | 
32 | FC(F)=C(F)C(F)(F)C(F)(F)C(F)(F)C(F)F | inactive | 
33 | CC(=O)O[C@H]1C[C@@H]2CC[C@@]1(C)C2(C)C | inactive | 
34 | Cc1cc(C)c(S(=O)(=O)O)cc1N=Nc1cc(S(=O)(=O)O)c2ccccc2c1O | inactive | 
35 | Cc1ccc(C)c2ccccc12 | inactive | 
36 | O=S(=O)(O)CCC(F)(F)C(F)(F)C(F)(F)C(F)(F)C(F)(F)C(F)(F)F | inactive | 
37 | COc1ccc(C)cc1N | inactive | 
38 | C[C@]12CC[C@@H]3c4ccc(O)cc4C[C@@H](CCCCCCCCCS(=O)CCCC(F)(F)C(F)(F)F)[C@H]3[C@@H]1CC[C@@H]2O (stereo not given in full) | inactive | 
39 | Nc1ccnc(=O)[nH]1 | inactive | 
40 | O=P(O)(O)CCC(F)(F)C(F)(F)C(F)(F)C(F)(F)C(F)(F)C(F)(F)C(F)(F)C(F)(F)F | inactive | 
